# The list is not random: actives were taken first. Their share in the collection is about 19%.
# KB-3-1 cytotox: KB-3-1 parental cell cytotoxicity; Potency, µM (titrated, usually from 46.1 µM), actives largely listed as cytotoxic; hit rate 1.4% among 400,000; KB-3-1 viability, CellTiter-Glo ATP luminescence, 72 h; also: nearly all actives have a fitted effect of over 60% in size
#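 Here the drug-naive KB-3-1 line serves as comparator for MDR sub-line selectivity; cells received compound titrations, 72 h at 37 °C, then CellTiter-Glo readout.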
# KB-V1 MDR tox: KB-V1 MDR subline cytotoxicity. Potency, µM (highest dose often 46.1 µM), usual class: cytotoxic. hit rate 3.4% among 400,000. AID 1347076. KB-V1 MDR cells viability, CellTiter-Glo, 72 h; also: nearly all actives have a fitted effect of over 60% in size
#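 Potencies derive from concentration-effect curves fitted to normalized luminescence (CellTiter-Glo) of KB-V1 cells treated for 72 h at 37 degrees C in phenol-red-free DMEM containing 10% FBS.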
# HT1080 IDH1KD tx: toxicity to HT-1080 IDH1 knockdown cells (counter line); HT-1080 IDH1 knockdown viability, ATP luminescence, 48 h; Potency, µM (doses to about 46.1 µM), actives largely listed as cytotoxic; hit rate 2% among 360,000; AID 686971
#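 % activity derives from luminescence (CellTiter-Glo), normalised to DMSO and no-cell wells. HT-1080-IDH1KD cells, 750/well, had 48 h compound exposure at 37 °C.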
# DT40 TDP1 no CPT: qHTS for Inhibitors of human tyrosyl-DNA phosphodiesterase 1 (TDP1): qHTS in cells in absence of CPT; Potency, µM (series often up to 46.2 µM), usual class: inhibitors; hit rate 15% among 420,000; AID 686978, 2013; DT40 Tdp1-/- hTDP1 cells, no CPT, ATP luminescence, 48 h; also: nearly all actives have a fitted effect of over 55% in size
#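 Seeded 400 DT40-hTDP1 cells/well (vehicle DMSO, no 20 nM CPT); pinned compounds; ≥48 hr at 37 °C; CellTiter-Glo luminescence as viability measure.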
# HT1080-NT tox: kills 2HG-producing HT-1080-NT fibrosarcoma cells. AID 686970. hit rate 1.6% among 360,000. HT-1080-NT fibrosarcoma viability, CellTiter-Glo ATP luminescence, 48 h. Potency, µM (series often up to 46.1 µM), hits mostly cytotoxic;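 also: NT is the 2HG producing partner of a matched IDH1 knockdown line; nearly all actives have a fitted effect of over 55% in size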
#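 Luminescent CellTiter-Glo readout after 48 hours of compound exposure at 37 degrees C defined viability of HT-1080-NT cells. Activity was normalized to DMSO wells and cell-free media wells; concentration-response curves were fitted and assigned curve classes.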
# DT40 TDP1 CPT: DT40-hTDP1 cell growth loss with CPT; chicken DT40 Tdp1-/-;hTDP1 cells + 20 nM CPT, ATP luminescence, 48 h; Potency, µM (series often up to 46.2 µM), usual class: inhibitors; hit rate 12% among 420,000; AID 686979; also: nearly all actives have a fitted effect of over 55% in size
#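 Chicken DT40 Tdp1-/- cells complemented with human TDP1, 400 cells/well, exposed to compounds plus 20 nM camptothecin for at least 48 h at 37 C; viability read as ATP content by CellTiter-Glo luminescence.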
# Hits are given with their value; - = inactive; ? = inconclusive; . = no result given; [ ] = another dose, or the depositor's remark. Calls follow the shape of the dose curve; as a rule, active = well fitted curve in the direction sought with a large enough effect; inconclusive = small, poorly fitted or top-dose-only effect, or another doubt; inactive = no such curve, though single readings can be large; an effect the other way counts as inactive or inconclusive.
SMILES,KB-3-1 cytotox,KB-V1 MDR tox,HT1080 IDH1KD tx,DT40 TDP1 no CPT,HT1080-NT tox,DT40 TDP1 CPT
O=C(Nc1ccccc1)c1nc[nH]c1C(=O)NCCCCCCNC(=O)c1[nH]cnc1C(=O)Nc1ccccc1,?,?,-,8.2µM,-,7.3µM
CCOc1cc(C)c(-c2onc(C(F)(F)F)c2-c2csc(C)n2)c(O)c1,?,13µM,?,?,?,?
Cc1n[nH]c(=O)c2c(NC(=O)CSc3nn(-c4ccccc4)c(=S)s3)oc(C)c12,-,-,-,-,-,-
O=C(C1=C[C@H](c2ccc(C(F)(F)F)cc2)C[C@H](OCc2ccc(CO)cc2)O1)N1CCN(Cc2ccc3c(c2)OCO3)CC1,-,?,-,?,-,?
C=CCn1c(O)c(N=NC(=S)Nc2cccc(C)c2)c2ccccc21,?,2.91µM,?,1.84µM,-,2.06µM
N#Cc1ccccc1OCC(=O)Nc1ccc(S(=O)(=O)N2CCOCC2)cc1,-,-,-,?,-,-
Cc1nc2nc(SCC(=O)c3cccc([N+](=O)[O-])c3)[nH]c2cc1Br,?,-,-,18µM,-,?
COC(=O)[C@@]1(C)[C@H]2C(=O)N(Cc3ccccc3)C(=O)[C@H]2[C@H]2CN=C(SCc3ccc(C)cc3)N21,-,-,-,?,-,?
C[C@H](O)[C@@H]1C(=O)N2CCc3ccc(-c4ccccc4)cc3[C@@H]2C[C@@H]1N(C)C(=O)c1ccco1,-,-,-,15µM,-,?
Cc1cc(C)n(-c2nnc(NCc3ccc(Cl)cc3)nn2)n1,-,-,-,?,-,-
CCCC1=NN2C(=N)/C(=C\c3ccc(OCCOc4ccc(NC(C)=O)cc4)c(OC)c3)C(=O)N=C2S1,-,-,-,-,-,-
O=C(COC(=O)c1ccc(O)cc1O)Nc1cc(-c2ccccc2)nn1-c1ccccc1,-,-,?,18µM,?,?
COc1ccc(-c2cnc3c(NC(C)=O)cc(-c4ccc(C(=O)N5CCOCC5)cc4)cn23)cc1OC,-,-,-,23.1µM,?,?
Cc1noc(C)c1-c1ccc(C(=O)N2CCN(C)CC2)c2occc12,-,-,-,-,-,?
Cc1ccc(Cl)cc1N1CCN(CCCNC(=O)c2nnc(Cc3cccc(Cl)c3)o2)CC1,.,.,.,10.3µM,.,20.6µM
CCOC(=O)Nc1ccc2c(c1)N(C(=O)N(C)C)c1ccccc1CC2,-,-,-,29.1µM,-,?
O=C(Nc1ccccc1)N1CCCC(CNS(=O)(=O)Cc2ccccc2)C1 (centres undefined),-,-,-,-,-,-
CCOC(=O)c1ccc(NC(=O)C2(c3ccccc3)CCCC2)cc1,-,15µM,-,?,-,?
CC1CCC(C(C)C)C(OCC(O)C[N+]2(C)CCCCC2)C1 (centres undefined),-,-,-,12µM,-,?
CC1CN(C(=O)COC(=O)c2ccc(N(C)C)cc2)CC(C)O1 (centres undefined),-,-,-,-,-,-
O=S(=O)(c1ccccc1)N1CCN(C(=S)Nc2ccc(Br)cc2)CC1,-,-,-,-,-,?
COc1ccc(OC)c(S(=O)(=O)N/N=C\c2c[nH]c3ccccc23)c1,?,?,-,9.2µM,-,18µM
O=C1CN(C(=O)CSc2nnc(C3CC3)n2-c2ccccc2)c2ccccc2N1,-,?,-,-,-,-
COc1ccc(NS(=O)(=O)c2cccc(C(=O)NNC(=O)c3ccc(Br)o3)c2)cc1,-,-,-,5.8µM,-,-
COc1ccc(C2=Nc3ccccc3N(C(=O)c3ccc(C)cc3)C2C(=O)Nc2c(C)cccc2C)cc1 (centres undefined),-,-,-,?,-,?
SMILES,KB-3-1 cytotox,KB-V1 MDR tox,HT1080 IDH1KD tx,DT40 TDP1 no CPT,HT1080-NT tox,DT40 TDP1 CPT
CCOc1ccccc1/C=N/NC(=O)c1nnn(-c2nonc2N)c1CN1CCCC1,-,-,-,-,-,-
CN1C(=O)C(O)(CC(=O)/C=C/c2ccco2)c2cc(Br)ccc21 (centres undefined),?,-,-,4.1µM,-,6.5µM
COc1ccc(-c2ccc(C(=O)NCC(C)C)c3occc23)c(C)c1,-,-,?,?,?,?
O=C(CSc1nc2ccccc2c(=O)n1CCCO)NCc1ccccc1,-,-,-,-,-,-
CC1CCN(S(=O)(=O)N2CCC(C(=O)NCc3cccs3)CC2)CC1,-,18.4µM,-,?,-,-
CCOC(=O)c1c(C)oc2ccc(OCc3cc(C(=O)OC)oc3C)cc12,-,-,?,13µM,-,18µM
COc1cc2c(cc1OC)C(c1ccccc1[N+](=O)[O-])=NCC2,-,-,-,2.91µM,-,5.8µM
O=C(C[N+]1(CC#Cc2ccccc2)CCOCC1)c1ccccc1,-,-,-,16µM,-,?
Nc1nc2c(ncn2[C@@H]2O[C@H](CNS(=O)(=O)c3cccnc3)[C@@H](O)[C@H]2O)c(=O)[nH]1,-,-,-,-,-,-
Nc1c(N(CCC2=CCCCC2)C(=O)c2ccccc2F)c(=O)[nH]c(=O)n1Cc1ccccc1,-,?,-,-,-[9.24 µM],?
CCOC(=O)c1ccc(NC(=O)CC2C(=O)N(c3cccc(OC)c3)C(=O)N2Cc2ccc(OC)cc2)cc1 (centres undefined),-,-,.,?,.,21µM
CC1CC(C)CN(C(=O)C2CCN(S(=O)(=O)c3ccc4c(c3)CC(C)N4C(=O)C3CC3)CC2)C1 (centres undefined),-,-,-,?,-,16µM
O=C1N=C(N2C=CC(=C3C=CNC=C3)C=C2)/C(=C/N=NC(=O)c2ccccc2O)S1,-,?,-,-,-,-
C=C(C1=CCN(S(=O)(=O)C(C)(C)C)[C@H]1CCO)c1ccccc1,-,-,-,16µM,-,?
COc1ccccc1N1CCN(C(=O)c2sc3nc4n(c(=O)c3c2C)CCC4)CC1,-,-,-,-,-,-
Cc1ccc2onc(CNC(=O)NCc3ccccc3)c2c1,-,-,.,-,.,-
CCOc1ccc(-c2cc(C(=O)N3CCCC3)c3ccccc3n2)cc1,.,.,-,23.1µM,-,?
COc1ccc(C(C)(C)C)cc1NC(=O)c1cncc(Br)c1,-,-,-,18.4µM,-,?
COc1ccccc1/C=N/NC(=O)NC12CC3CC(CC(C3)C1)C2,-,-,-,?,-,-
COc1ccccc1N(CCC#N)C(=S)Nc1ccc(S(=O)(=O)N2CCOCC2)cc1,-,-,-,?,-,-
Cn1cc(C(=O)NCc2ccc(Cl)cc2)c(=O)c2cc(S(=O)(=O)N3CCOCC3)ccc21,-,-,-,?,-,-
CCCN(CCC)C(=O)c1ccccc1C(=O)N(CCC)CCC,-,8.2µM,-,?,-,?
